# In PubChem BioAssay:
# Active and inactive are the calls of the source. Unless noted, how the calls were made is not given here.
# Columns and labels:
# [1] = system: Wnt5a (protein binding on small-molecule microarray); test: Wnt5a binders on small-molecule microarray, primary screen, biophysical, 635/667 nm fluorescence (AID 1142); conditions: 635 nm fluorescence, higher = more signal;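 further: fluorescence read at 667 nm with signal to noise per printed feature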
# [2] = cell viability in Huh7 cells, primary screen, cytotoxicity control for HCV replication inhibitor project, CellTiter-Glo luminescence, basal, 48 h (AID 1143); conditions: Huh7 HCV replicon, higher = more signal, called active from +8 up or from −8 down;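 further: Huh7 hepatoma cells carrying a hepatitis C replication reporter with no stimulus; test concentration not given here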
# [3] = P. aeruginosa biofilm formation inhibitors, primary screen, PAO1 strain, BacTiter-Glo luminescence, LB-PBS (AID 1144); conditions: 12 h, higher = more signal
# [4] = CREB reporter modulators without forskolin, primary screen, cell-based, PC12, CRE-LacZ reporter, unstimulated (AID 1145); conditions: no forskolin, luminescence, 4.5 h, higher = more signal, called active from +8 up or from −8 down
# [5] = CREB reporter modulators under forskolin, primary screen, cell-based, PC12, CRE-LacZ reporter, forskolin-stimulated (AID 1146); conditions: luminescence, 4.5 h, higher = more signal, called active from +8 up or from −8 down;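 further: PC12 cells with 6xCRE LacZ reporter stimulated by forskolin 10 µM; beta-galactosidase reporter signal reflecting CREB driven transcription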
# [6] = biological target: Streptavidin (Streptomyces avidinii) (UniProt P22629); test: streptavidin binders on small-molecule microarray, primary screen, artefact control for SMM compound annotation, biophysical, 635/667 nm fluorescence (AID 1147); conditions: streptavidin binding, higher = more signal;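 further: signal reflects streptavidin binding to arrayed compounds as a control protein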
# [7] = small-molecule binders of probe aInhba, primary screen, biochemical, small-molecule microarray, 635/667 nm fluorescence (AID 1148); conditions: higher = more signal;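 further: score merges 667nm spot fluorescence with signal-to-noise for antibody binding to printed compounds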
# Torsin-1A (Homo sapiens) [8] = biological target: Torsin-1A (Homo sapiens) (UniProt O14656); test: torsin A binders from cell lysate, primary screen, small-molecule microarray, wild-type, 635/667 nm (AID 1149); conditions: COS7 hTOR1A-WT lysate, 635 nm fluorescence, higher = more signal
# Torsin-1A (Homo sapiens) [9] = biological target: Torsin-1A (Homo sapiens) (UniProt O14656); test: small-molecule binders of mutant TOR1A in lysate, primary screen, cell lysate, small-molecule microarray, COS7 lysate, 635/667 nm fluorescence (AID 1150); conditions: COS7 hTOR1A mutant lysate, 635 nm fluorescence, higher = more signal;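 further: score pools 667 nm emission and signal to noise measuring lysate protein binding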
# [10] = system: Sonic hedgehog protein (Shh); test: small-molecule binders of Shh protein, primary screen, biochemical, small-molecule microarray, 635/667 nm fluorescence (AID 1151); conditions: small-molecule microarray binding, 635 nm fluorescence; higher = more signal;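 further: Shh protein binding to compounds spotted on small-molecule microarray slides; score combines spot fluorescence intensity with signal-to-noise across triplicate slides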
# [11] = E. coli DRC41 culture turbidity changes, primary screen, E. coli filamentation inducer project, strain DRC41, OD650, 48 h (AID 1152);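 further: E. coli MC1000 strain DRC41 lacking acrAB efflux pump and sulA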; conditions: E. coli DRC41 (acrAB sulA), higher = more signal, called active from +8 up or from −8 down
# [12] = small-molecule binders of probe aLefty1, primary screen, biochemical, small-molecule microarray, 635/667 nm fluorescence (AID 1153); conditions: higher = more signal;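 further: score merges spot fluorescence with signal-to-noise ratio from the scanned slide images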
# [13] = PSAC antagonists in infected red cells, primary screen, cell-based, P. falciparum Indochina, OD700, 1 h (AID 1154); conditions: P. falciparum Indochina infected RBC osmotic lysis, higher = more signal, called active from +8 up or from −8 down
# [14] = PSAC antagonists in infected red cells, primary screen, cell-based, P. falciparum Indochina, OD700, 2 h (AID 1155);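 further: lysis reports solute entry through the parasite surface anion channel PSAC; channel blockers reduce lysis of infected cells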; conditions: P. falciparum Indochina infected erythrocytes, osmotic lysis OD700; higher = more signal, called active from +8 up or from −8 down
# [15] = osmotic lysis modulators in infected erythrocytes, primary screen, PSAC antagonist project, cell-based, P. falciparum Indochina, OD700, 3 h (AID 1156); conditions: higher = more signal, called active from +8 up or from −8 down
# [16] = PSAC antagonists in infected red cells, primary screen, cell-based, P. falciparum Indochina, OD700, 18 h (AID 1157); conditions: P. falciparum Indochina infected erythrocytes, osmotic lysis OD700, 18 h; higher = more signal, called active from +8 up or from −8 down
# [17] = modulators of S6 phosphorylation in cells, primary screen, cell-based, A549, cytoblot, luminescence, serum-stimulated (AID 1158); conditions: A549 phospho-S6 cytoblot, 5 h, higher = more signal;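 further: serum-stimulated A549 lung adenocarcinoma cells; signal is phosphorylated S6 detected by cytoblot immunostaining with HRP secondary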
# [18] = biological target: NADPH oxidase 2 (Homo sapiens) (UniProt P04839); test: NOX2-dependent H2O2 signal modulators, primary screen, NOX inhibitor project, cell-based, HEK293-NOX2, PMA-stimulated, Amplex Red fluorescence (AID 1159); conditions: 45 min, higher = more signal, called active from +8 up or from −8 down; further: test concentration not given here
# [19] = biological target: NADPH oxidase 4 (Homo sapiens) (UniProt Q9NPH5); test: NOX4-dependent H2O2 signal modulators, primary screen, NOX inhibitor project, cell-based, HEK293-NOX4, tetracycline-induced, Amplex Red fluorescence (AID 1160); conditions: 45 min, higher = more signal, called active from +8 up or from −8 down
# [20] = biological target: NADPH oxidase 5 (Homo sapiens) (UniProt Q96PH1); test: NOX5-dependent H2O2 signal modulators, primary screen, NOX inhibitor project, cell-based, HEK293-NOX5, Amplex Red fluorescence (AID 1161); conditions: HEK293-NOX5, ionomycin, 45 min, higher = more signal
# Chain of NADPH oxidase 5 (Homo sapiens) (Q96PH1 whole entry, looked up): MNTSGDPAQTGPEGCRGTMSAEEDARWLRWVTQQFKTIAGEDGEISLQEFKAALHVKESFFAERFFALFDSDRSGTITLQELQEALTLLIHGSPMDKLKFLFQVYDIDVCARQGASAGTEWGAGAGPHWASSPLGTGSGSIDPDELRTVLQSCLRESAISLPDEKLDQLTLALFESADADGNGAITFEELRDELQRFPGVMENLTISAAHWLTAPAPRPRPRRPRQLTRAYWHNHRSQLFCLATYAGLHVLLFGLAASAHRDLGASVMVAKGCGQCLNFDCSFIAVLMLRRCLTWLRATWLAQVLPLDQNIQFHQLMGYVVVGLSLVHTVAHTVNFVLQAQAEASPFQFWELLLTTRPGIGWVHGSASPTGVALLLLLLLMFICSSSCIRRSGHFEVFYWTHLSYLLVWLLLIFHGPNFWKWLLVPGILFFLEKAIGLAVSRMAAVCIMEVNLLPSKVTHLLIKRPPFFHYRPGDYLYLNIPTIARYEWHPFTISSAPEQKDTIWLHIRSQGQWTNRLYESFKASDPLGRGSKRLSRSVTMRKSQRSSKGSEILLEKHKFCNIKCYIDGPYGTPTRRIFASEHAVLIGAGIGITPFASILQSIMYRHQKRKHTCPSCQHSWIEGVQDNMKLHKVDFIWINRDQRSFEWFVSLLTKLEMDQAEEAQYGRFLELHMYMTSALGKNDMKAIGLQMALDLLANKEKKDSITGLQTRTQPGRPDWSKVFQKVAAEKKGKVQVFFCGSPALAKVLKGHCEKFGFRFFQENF
# Chain of Torsin-1A (Homo sapiens) (O14656 whole entry, looked up): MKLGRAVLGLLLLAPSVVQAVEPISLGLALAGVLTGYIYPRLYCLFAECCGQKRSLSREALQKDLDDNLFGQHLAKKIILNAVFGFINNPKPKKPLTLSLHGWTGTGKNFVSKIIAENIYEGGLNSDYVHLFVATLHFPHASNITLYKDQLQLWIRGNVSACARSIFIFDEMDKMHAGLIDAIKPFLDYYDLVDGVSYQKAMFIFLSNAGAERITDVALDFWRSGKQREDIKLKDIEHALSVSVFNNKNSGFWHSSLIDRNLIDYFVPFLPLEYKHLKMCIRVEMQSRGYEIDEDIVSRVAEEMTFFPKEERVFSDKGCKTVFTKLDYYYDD
# Chain of NADPH oxidase 2 (Homo sapiens) (P04839 whole entry, looked up): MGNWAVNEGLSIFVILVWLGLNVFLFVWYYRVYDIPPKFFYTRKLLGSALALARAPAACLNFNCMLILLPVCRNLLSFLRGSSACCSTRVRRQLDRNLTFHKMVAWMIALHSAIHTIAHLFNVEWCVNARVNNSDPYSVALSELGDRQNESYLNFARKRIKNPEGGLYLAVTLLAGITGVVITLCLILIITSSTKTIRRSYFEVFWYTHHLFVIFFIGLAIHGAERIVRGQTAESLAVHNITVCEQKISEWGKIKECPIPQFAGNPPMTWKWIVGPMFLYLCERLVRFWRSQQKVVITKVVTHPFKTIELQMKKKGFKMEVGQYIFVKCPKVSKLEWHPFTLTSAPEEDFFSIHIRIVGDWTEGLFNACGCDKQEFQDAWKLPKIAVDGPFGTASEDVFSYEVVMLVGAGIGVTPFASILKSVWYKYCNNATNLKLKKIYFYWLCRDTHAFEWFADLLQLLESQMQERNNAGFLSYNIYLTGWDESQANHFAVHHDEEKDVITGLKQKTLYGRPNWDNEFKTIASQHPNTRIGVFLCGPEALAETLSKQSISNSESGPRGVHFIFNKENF
# Chain of Streptavidin (Streptomyces avidinii) (P22629 whole entry, looked up): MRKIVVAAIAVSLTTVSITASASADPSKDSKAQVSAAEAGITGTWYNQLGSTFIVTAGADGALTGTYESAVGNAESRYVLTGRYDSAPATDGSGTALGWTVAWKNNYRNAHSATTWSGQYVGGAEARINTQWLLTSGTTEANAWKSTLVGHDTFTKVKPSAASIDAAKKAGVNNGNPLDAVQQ
# Chain of NADPH oxidase 4 (Homo sapiens) (Q9NPH5 whole entry, looked up): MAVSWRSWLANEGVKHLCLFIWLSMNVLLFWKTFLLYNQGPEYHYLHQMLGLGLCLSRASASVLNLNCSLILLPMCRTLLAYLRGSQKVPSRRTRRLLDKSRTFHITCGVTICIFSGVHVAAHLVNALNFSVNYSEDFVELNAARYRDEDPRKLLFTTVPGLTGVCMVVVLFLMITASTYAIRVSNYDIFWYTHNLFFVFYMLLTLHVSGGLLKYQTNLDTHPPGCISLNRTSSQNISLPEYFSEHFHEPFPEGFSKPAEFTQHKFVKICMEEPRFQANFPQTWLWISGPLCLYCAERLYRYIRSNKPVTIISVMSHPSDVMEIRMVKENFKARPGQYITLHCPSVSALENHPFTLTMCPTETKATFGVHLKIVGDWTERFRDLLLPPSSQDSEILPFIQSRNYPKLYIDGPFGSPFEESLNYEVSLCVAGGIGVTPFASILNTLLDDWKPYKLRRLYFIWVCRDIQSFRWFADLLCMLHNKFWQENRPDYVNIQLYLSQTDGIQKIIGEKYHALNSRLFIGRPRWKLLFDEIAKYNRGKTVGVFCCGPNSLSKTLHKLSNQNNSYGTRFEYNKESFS
SMILES,composite z-score [1],z-score [2],z-score [3],z-score [4],z-score [5],composite z-score [6],composite z-score [7],composite z-score (Torsin-1A (Homo sapiens) [8]),composite z-score (Torsin-1A (Homo sapiens) [9]),composite z-score [10],z-score [11],composite z-score [12],z-score [13],z-score [14],z-score [15],z-score [16],z-score [17],z-score [18],z-score [19],z-score [20]
NC(=O)[C@@H]1[C@H]2C(=O)O[C@H](c3ccccc3)[C@H](c3ccccc3)N2[C@H](c2ccccc2OCCO)[C@@]12C(=O)Nc1ccc(C#CCCO)cc12,-0.335,-3.21 (inactive),-0.663 (inactive),0.299 (inactive),-0.445 (inactive),0.837,-0.0407,-0.969,0.115,-0.116,1.41 (inactive),-0.0464,14.3 (active),0.966 (inactive),-2.23 (inactive),-1.18 (inactive),1.02,2.03 (inactive),1.18 (inactive),1.02
O=C1c2ccccc2C(=O)C2CC([C@H]3Oc4ccccc4S(=O)(=O)N4CCC[C@@H]34)=CCC12 (stereo not given in full),-0.0428,-3.06 (inactive),0.618 (inactive),6.12 (inactive),-1.59 (inactive),0.161,-0.0471,0.208,0.402,-0.133,1.03 (inactive),-0.196,8 (inactive),1.12 (inactive),-0.0247 (inactive),0.696 (inactive),0.127,0.5 (inactive),-3.1 (inactive),-0.779
C=CCNC(=O)[C@@H]1[C@H]2C(=O)O[C@H](c3ccccc3)[C@H](c3ccccc3)N2[C@H](c2ccc(O)cc2)[C@@]12C(=O)Nc1ccc(C#CCCO)cc12,0.177,-2.21 (inactive),-0.661 (inactive),0.0384 (inactive),-0.612 (inactive),-0.955,-0.153,-1.05,-0.106,-0.736,1.79 (inactive),-0.495,2.1 (inactive),-0.785 (inactive),-0.534 (inactive),-1.86 (inactive),0.727,0.422 (inactive),-0.449 (inactive),0.425
CC(C)c1ccc(NN2C(C(O)c3cccs3)C=CC3C(=O)N(c4ccccc4)C(=O)C32)cc1 (stereo not given),0.119,-0.506 (inactive),-0.579 (inactive),0.812 (inactive),0.311 (inactive),1.78,0.152,0.248,0.182,-0.04,-1.5 (inactive),0.498,3.11 (inactive),0.962 (inactive),0.566 (inactive),0.899 (inactive),-1.16,-1.11 (inactive),-3.51 (inactive),-2.9
COC(=O)C(CC#Cc1ccc2c(c1)[C@]1(C(=O)N2)[C@H](c2ccccc2OCCO)N2[C@H](c3ccccc3)[C@H](c3ccccc3)OC(=O)[C@H]2[C@@H]1C(=O)Nc1nc2ccccc2s1)C(=O)OC,0.384,-2.07 (inactive),-0.827 (inactive),1.21 (inactive),1.53 (inactive),0.762,0.0633,0.283,0.24,1.46,-1.2 (inactive),0.361,4.68 (inactive),1.71 (inactive),0.103 (inactive),1.77 (inactive),0.334,1.04 (inactive),0.517 (inactive),0.545
NC(=O)NCC#Cc1ccc2c(c1)[C@]1(C(=O)N2)[C@H](c2ccc(O)cc2)N2[C@H](c3ccccc3)[C@H](c3ccccc3)OC(=O)[C@H]2[C@@H]1C(N)=O,-0.0353,-0.281 (inactive),-0.125 (inactive),-0.0515 (inactive),0.143 (inactive),-0.928,-0.105,-1.49,-1.74,0.0139,0.373 (inactive),-0.127,0.792 (inactive),0.215 (inactive),1.15 (inactive),0.319 (inactive),0.112,0.408 (inactive),-0.571 (inactive),-0.72
O=C1OCCC=C[C@H]2OC34C=CCN(Cn5nnc6ccccc65)C(=O)[C@H]3N(CCCCCO)C(=O)[C@@H]4C12 (stereo not given in full),-0.355,0.399 (inactive),-1.04 (inactive),0.0564 (inactive),0.804 (inactive),-0.686,-0.0762,0.97,1.15,0.0364,0.592 (inactive),0.119,2.34 (inactive),0.573 (inactive),2.35 (inactive),0.281 (inactive),0.0848,1.4 (inactive),0.279 (inactive),1.51
COc1ccc([Si](C)(C)[C@H]2[C@H](CC(=O)N3CCC[C@H]3CO)O[C@@]3(C(=O)N(Cc4ccc(N5C(=O)c6cccc7cccc5c67)cc4)c4ccccc43)[C@@H]2C)cc1,0.213,-3.73 (inactive),0.0403 (inactive),0.543 (inactive),-0.594 (inactive),0.197,0.134,0.81,0.397,2.05,-0.0217 (inactive),0.0903,6.9 (inactive),1.31 (inactive),1.72 (inactive),0.771 (inactive),0.298,1.86 (inactive),1.19 (inactive),2.62
O=C1c2ccccc2[C@](Cc2ccccc2I)(C(=O)NC2CC2)[C@H](c2ccc(CO)cc2)N1Cc1ccccc1Cl,0.805,-0.77 (inactive),0.167 (inactive),0.468 (inactive),-0.159 (inactive),0.191,0.168,0.501,1.04,1,-1.03 (inactive),0.44,8.39 (active),0.825 (inactive),2.82 (inactive),0.966 (inactive),-0.283,0.717 (inactive),0.466 (inactive),0.739
